The supplement of paper PMC10849652
About 7,900 targets were measured; listed, in parts, are those with a hit and a random draw of the rest. About 0.6% of all pairs of compound and target were hits.

Legend:
Experiment in all cases: log2 fold change, soluble protein after heating vs DMSO (PISA); higher = thermal stabilisation; K562 cells, 10 uM, 30 min; active = over 0.2 and 3.5 SD of the protein, either way, in both replicates (recomputed)
[1] = target: ZNF217 (UniProt O75362)
How it was run: (§1)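 K562 cells at 2×10^6 cells/mL were treated for 30 min with 10 μM compound, and aliquots were heated for 3 min over 48°C-58°C before pooling. Extraction used PBS with 0.5% NP-40 at 4°C, and soluble protein was the supernatant after 21,000xg for 90 min, measured by TMTpro 16plex LC-MS/MS with channel sums equalised. Thermal stability values, relative to control samples and from duplicates, are log2 fold changes.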

[2] = target: ZNF277 (UniProt Q9NRM2)
How it was run: as §1

[3] = target: ZNF511 isoform 1 (UniProt Q8NB15)
How it was run: as §1

[4] = target: ZNF579 (UniProt Q8NAF0)
How it was run: as §1

[5] = target: ZNF580 (UniProt Q9UK33)
How it was run: as §1

[6] = target: ZNF609 (UniProt O15014)
How it was run: as §1

[7] = target: ZNF622 (UniProt Q969S3)
How it was run: as §1

[8] = target: ZRANB2 (UniProt O95218)
How it was run: as §1

[9] = target: ZW10 (UniProt O43264)
How it was run: as §1

[10] = target: ZWILCH (UniProt Q9H900)
How it was run: as §1

[11] = target: ZYG11B (UniProt Q9C0D3)
How it was run: as §1

[12] = target: ZNF239 (UniProt Q16600)
How it was run: as §1

[13] = target: ZNF512 (UniProt Q96ME7)
How it was run: as §1

Measured: log2 fold change

ZRANB2, sequence (O95218 whole entry, looked up): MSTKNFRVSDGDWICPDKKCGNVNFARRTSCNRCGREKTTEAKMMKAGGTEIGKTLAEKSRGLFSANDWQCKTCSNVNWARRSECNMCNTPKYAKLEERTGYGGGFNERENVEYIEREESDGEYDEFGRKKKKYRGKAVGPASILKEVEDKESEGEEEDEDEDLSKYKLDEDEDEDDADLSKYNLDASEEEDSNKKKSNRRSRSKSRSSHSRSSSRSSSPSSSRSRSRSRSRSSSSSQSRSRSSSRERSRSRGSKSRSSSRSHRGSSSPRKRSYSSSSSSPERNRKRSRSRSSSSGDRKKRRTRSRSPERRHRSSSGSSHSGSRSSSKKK
ZWILCH, sequence (Q9H900 whole entry, looked up): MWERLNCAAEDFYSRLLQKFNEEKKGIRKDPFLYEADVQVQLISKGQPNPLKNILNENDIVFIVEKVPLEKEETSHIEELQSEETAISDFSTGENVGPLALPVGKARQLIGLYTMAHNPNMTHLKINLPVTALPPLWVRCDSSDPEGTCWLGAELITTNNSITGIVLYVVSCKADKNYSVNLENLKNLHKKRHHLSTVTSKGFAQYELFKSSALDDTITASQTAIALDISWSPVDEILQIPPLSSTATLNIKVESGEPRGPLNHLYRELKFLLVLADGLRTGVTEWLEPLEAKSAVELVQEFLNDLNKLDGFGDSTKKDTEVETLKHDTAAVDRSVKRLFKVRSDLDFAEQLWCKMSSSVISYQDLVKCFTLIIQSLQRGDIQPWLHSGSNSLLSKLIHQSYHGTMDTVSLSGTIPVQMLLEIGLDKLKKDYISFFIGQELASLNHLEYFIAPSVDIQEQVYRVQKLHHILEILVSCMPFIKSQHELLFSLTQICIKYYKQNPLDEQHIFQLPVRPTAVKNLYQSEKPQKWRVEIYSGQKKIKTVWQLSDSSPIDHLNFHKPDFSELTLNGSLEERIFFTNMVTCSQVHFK
ZNF579, sequence (Q8NAF0 whole entry, looked up): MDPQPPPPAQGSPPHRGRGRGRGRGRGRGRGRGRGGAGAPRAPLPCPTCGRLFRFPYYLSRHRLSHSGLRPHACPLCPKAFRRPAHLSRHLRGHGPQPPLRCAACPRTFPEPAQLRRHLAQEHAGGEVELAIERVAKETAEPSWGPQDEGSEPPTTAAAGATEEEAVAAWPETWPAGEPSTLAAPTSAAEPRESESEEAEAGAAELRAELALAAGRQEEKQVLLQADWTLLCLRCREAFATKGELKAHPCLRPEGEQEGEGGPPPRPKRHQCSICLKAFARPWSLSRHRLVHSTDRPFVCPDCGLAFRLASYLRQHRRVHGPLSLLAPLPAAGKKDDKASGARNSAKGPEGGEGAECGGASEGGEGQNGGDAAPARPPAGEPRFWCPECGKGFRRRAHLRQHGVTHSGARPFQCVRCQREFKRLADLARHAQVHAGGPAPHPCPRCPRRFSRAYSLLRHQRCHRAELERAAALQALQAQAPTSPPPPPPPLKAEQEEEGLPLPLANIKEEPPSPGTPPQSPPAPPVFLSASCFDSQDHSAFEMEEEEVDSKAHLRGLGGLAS
ZNF277, sequence (Q9NRM2 whole entry, looked up): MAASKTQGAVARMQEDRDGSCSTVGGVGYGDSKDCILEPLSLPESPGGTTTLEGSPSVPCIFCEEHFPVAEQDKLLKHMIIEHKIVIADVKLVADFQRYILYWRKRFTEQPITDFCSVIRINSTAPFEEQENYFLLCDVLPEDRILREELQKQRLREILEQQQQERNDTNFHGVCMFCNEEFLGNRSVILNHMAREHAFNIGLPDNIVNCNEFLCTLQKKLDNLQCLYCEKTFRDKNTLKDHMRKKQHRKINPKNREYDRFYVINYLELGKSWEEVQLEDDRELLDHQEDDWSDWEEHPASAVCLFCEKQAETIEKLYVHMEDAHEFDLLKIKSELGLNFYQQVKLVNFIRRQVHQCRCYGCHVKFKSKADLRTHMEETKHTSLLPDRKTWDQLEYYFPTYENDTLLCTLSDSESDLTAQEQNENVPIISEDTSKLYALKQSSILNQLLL
ZNF622, sequence (Q969S3 whole entry, looked up): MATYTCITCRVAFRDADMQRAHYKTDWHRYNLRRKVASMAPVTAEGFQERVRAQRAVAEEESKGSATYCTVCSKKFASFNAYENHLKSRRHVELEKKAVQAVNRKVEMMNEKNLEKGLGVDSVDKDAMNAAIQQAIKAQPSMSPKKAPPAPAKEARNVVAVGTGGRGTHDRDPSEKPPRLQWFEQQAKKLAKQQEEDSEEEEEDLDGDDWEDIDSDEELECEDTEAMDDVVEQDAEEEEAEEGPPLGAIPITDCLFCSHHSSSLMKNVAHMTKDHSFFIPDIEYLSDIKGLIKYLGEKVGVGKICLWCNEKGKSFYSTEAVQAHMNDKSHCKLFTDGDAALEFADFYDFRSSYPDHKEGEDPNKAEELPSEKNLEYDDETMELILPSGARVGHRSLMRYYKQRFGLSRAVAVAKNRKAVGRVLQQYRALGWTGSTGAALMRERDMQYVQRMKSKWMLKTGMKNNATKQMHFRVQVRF
ZW10, sequence (O43264 whole entry, looked up): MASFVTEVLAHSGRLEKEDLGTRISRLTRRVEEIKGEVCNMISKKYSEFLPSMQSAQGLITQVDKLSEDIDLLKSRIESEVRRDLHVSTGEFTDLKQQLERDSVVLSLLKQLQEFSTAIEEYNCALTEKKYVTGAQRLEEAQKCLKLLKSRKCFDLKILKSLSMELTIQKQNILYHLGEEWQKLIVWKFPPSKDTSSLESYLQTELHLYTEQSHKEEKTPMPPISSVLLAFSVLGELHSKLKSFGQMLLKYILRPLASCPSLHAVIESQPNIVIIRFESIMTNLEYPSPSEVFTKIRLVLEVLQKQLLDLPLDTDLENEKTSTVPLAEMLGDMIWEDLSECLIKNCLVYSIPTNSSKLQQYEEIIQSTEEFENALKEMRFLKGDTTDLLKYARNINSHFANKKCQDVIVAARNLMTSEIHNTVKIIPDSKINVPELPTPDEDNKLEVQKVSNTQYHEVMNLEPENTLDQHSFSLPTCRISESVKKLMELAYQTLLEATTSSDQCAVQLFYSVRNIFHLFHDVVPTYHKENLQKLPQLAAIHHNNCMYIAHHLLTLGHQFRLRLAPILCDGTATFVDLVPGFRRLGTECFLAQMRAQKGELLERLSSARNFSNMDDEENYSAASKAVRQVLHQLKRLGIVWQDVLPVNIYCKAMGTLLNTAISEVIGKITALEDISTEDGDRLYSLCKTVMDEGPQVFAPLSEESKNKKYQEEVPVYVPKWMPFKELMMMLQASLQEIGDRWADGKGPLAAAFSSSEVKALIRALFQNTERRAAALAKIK
ZYG11B, sequence (Q9C0D3 whole entry, looked up): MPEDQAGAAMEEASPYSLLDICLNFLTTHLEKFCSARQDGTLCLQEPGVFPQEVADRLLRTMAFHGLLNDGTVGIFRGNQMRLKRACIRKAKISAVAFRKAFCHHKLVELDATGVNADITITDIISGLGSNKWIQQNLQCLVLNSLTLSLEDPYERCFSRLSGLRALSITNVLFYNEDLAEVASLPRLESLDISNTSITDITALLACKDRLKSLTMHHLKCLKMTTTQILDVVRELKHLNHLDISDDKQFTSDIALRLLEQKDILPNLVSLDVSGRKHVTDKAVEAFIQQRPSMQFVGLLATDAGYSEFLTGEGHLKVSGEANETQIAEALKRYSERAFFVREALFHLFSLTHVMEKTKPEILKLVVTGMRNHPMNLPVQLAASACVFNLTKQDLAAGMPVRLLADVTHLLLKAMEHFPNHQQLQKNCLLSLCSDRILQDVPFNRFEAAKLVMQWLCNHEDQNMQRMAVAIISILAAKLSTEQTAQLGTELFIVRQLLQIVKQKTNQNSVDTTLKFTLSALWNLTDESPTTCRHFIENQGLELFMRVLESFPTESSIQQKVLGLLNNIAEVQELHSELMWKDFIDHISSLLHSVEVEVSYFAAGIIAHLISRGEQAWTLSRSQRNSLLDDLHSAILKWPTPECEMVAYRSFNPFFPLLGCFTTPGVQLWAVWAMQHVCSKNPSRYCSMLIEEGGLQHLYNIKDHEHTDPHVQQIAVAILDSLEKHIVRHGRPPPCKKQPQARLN
ZNF217, sequence (O75362 whole entry, looked up): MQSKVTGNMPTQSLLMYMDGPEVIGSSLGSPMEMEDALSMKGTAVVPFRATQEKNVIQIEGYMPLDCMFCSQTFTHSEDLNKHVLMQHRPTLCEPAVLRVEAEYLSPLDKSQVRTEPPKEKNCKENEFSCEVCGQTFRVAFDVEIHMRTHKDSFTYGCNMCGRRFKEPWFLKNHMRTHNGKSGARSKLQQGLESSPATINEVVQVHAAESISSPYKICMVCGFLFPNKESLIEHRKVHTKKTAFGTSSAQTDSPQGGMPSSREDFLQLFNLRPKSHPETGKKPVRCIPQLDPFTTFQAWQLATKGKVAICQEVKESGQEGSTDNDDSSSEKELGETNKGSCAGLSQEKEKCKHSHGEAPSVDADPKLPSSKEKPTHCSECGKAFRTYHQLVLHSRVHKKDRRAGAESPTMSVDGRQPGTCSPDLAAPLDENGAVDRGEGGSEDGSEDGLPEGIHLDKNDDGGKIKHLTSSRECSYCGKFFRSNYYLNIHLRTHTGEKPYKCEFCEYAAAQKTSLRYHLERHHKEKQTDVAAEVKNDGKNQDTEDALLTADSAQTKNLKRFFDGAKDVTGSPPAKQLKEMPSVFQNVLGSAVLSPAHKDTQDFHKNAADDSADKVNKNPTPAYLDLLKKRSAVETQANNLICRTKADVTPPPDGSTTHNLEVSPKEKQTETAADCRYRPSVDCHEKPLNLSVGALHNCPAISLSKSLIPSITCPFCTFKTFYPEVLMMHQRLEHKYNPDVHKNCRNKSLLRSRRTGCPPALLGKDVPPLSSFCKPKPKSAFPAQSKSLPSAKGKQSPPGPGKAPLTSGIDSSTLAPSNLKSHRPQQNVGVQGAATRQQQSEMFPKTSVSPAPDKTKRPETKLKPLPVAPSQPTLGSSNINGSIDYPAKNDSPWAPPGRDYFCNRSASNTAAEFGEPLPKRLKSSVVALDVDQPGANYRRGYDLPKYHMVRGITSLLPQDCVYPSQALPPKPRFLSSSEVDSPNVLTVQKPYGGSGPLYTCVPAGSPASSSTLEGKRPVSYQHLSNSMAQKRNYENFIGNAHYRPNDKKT

c1cc(OCCN2CCCCC2)cc(-c2n[nH]c3ccc(-c4nnc[nH]4)cc23)c1
inactive: [1] -0.096 | [2] -0.275 | [3] -0.043 | [4] 0.078 | [5] -0.083 | [6] -0.003 | [7] 0.092 | [8] 0.021 | [9] -0.016 | [10] -0.048 | [11] 0.002

Cc1cc(SCc2sc(-c3ccc(C(F)(F)F)cc3)nc2C)ccc1OCC(=O)O
inactive: [1] 0.112 | [12] -0.172 | [2] 0.152 | [4] -0.009 | [5] -0.301 | [6] -0.134 | [7] -0.009 | [8] -0.086 | [9] 0.088 | [10] 0.027 | [11] -0.133

CC(C)c1cnn2c(NCc3ccccc3)cc(NCCCCCCN)nc12
inactive: [1] -0.034 | [12] 0.149 | [2] -0.3 | [13] 0.321 | [4] 0.054 | [6] -0.042 | [7] -0.011 | [8] 0.014 | [9] -0.213 | [10] -0.107 | [11] 0.058
